Inconclusive results are not listed. Entries that show only a call come without a potency. Unmarked numbers belong to inactive results. Calls of active or inactive are those of the source. Unless noted, calls follow the shape of the dose curve; as a rule, active = well fitted curve in the direction sought with a large enough effect; inconclusive = small, poorly fitted or top-dose-only effect, or another doubt; inactive = no such curve, though single readings can be large; an effect the other way counts as inactive or inconclusive.
Experiments:
[1] = qHTS for Inhibitors of Plasmodium falciparum (DD2) proliferation (AID 504314);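 also: parasite DNA measured by SYBR Green fluorescence after red cell lysis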
In short: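 P. falciparum Dd2 is grown in erythrocytes with test compound for 72 h at 37C under 5% CO2. Growth is scored by SYBR Green I fluorescence after detergent lysis, relative to artemisinin (0.29 uM) and DMSO controls.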

[2] = qHTS for Inhibitors of Plasmodium falciparum (CP250) proliferation (AID 504320)
In short: (§1)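 Parasite growth measured as SYBR Green DNA fluorescence (ex 485, em 535 nm) after overnight lysis following 72 h culture at 37 °C, 0.3% parasitemia, 2.5% hematocrit. Values normalized against DMSO and 0.29 uM artemisinin controls, with plate-stack correction.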

[3] = biological target: Atrial natriuretic peptide receptor 1 (Homo sapiens) (UniProt P16066); assay: Natriuretic polypeptide receptor (hNpr1) antagonism - Pilot CMLD screen (AID 1347052; calls by dose curve;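 also: cGMP level read as GloSensor luciferase luminescence after agonist stimulation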; also: potency is read from the fitted curve at half-maximal effect)
[4] = qHTS for Inhibitors of Plasmodium falciparum (HB3) proliferation (AID 504318); also: nearly all actives have a fitted effect of over 60% in size
In short: as §1

Sequence of Atrial natriuretic peptide receptor 1 (Homo sapiens) (P16066 whole entry, looked up): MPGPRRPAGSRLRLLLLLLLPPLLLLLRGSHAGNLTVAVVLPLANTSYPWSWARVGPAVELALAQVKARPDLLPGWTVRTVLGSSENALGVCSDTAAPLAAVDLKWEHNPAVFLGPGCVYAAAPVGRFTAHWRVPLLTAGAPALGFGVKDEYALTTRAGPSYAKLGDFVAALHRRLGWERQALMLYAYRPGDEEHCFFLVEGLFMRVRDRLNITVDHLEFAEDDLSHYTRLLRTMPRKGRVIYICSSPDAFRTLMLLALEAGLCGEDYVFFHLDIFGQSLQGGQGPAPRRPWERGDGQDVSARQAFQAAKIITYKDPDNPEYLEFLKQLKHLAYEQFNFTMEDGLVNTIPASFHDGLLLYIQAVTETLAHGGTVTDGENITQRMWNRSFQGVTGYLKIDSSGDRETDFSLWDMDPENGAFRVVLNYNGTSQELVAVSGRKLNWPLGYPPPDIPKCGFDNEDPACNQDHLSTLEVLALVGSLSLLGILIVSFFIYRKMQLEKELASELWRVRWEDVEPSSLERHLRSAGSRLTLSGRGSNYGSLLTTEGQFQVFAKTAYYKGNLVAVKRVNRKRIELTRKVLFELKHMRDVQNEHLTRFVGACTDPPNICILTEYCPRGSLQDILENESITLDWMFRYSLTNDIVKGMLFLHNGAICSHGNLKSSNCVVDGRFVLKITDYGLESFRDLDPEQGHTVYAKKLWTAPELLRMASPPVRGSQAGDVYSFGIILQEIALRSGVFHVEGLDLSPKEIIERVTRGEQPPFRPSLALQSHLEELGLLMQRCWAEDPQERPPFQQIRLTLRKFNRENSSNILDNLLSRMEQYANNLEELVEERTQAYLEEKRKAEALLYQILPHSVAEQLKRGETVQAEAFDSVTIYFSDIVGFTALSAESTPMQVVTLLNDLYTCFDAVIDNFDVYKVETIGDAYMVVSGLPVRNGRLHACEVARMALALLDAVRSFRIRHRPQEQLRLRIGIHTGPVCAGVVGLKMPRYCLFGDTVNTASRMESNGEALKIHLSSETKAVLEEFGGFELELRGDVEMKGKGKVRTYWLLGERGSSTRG

Question: For CC1=C[C@@H](C)O[C@@]2(C1)C(=O)Nc1cccc(Br)c12, which Potency [1] is on record?
Answer: inactive

Question: What about the Potency [2] of the same compound?
Answer: inactive

Question: And the Potency [3]?
Answer: inactive

Question: With COc1cccc(C(CC2=CCCCC2)NC(=O)C(F)(F)F)c1 (stereo not given) as the compound, how does the Potency [1] read?
Answer: inactive

Question: What about the Potency [2] of the same compound?
Answer: inactive

Question: What about the Potency [3] of the same compound?
Answer: inactive

Question: For CCC=C1C(=O)[C@]2(C(=O)c3ccccc3)C[C@H]3CCC(CCC)(C2=O)[C@@]13OC, which Potency [1] is on record?
Answer: inactive

Question: And the Potency [2]?
Answer: inactive

Question: And the Potency [3]?
Answer: inactive

Question: With COC(=O)[C@H]1[C@@H](c2ccccc2)NC(=O)O[C@@H]1C as the compound, how does the Potency [1] read?
Answer: inactive

Question: What about the Potency [4] of the same compound?
Answer: inactive

Question: And the Potency [2]?
Answer: inactive

Question: And the Potency [3]?
Answer: inactive

Question: With Cc1cccc(C)c1Nc1oc(-c2ccccc2)nc1-c1cccc2ccccc12 as the compound, how does the Potency [1] read?
Answer: inactive

Question: What about the Potency [4] of the same compound?
Answer: inactive

Question: And the Potency [2]?
Answer: inactive

Question: What about the Potency [3] of the same compound?
Answer: inactive

Question: With CCCCCCCC1=Cc2ccccc2C(CC(=O)c2ccccc2)N1C(=O)OC (stereo not given) as the compound, how does the activity, negative = inhibition [1] read?
Answer: -4.11% [at 1.12 µM]

Question: What about the Potency [2] of the same compound?
Answer: inactive

Question: And the Potency [3]?
Answer: inactive

Question: What does the source list for C=CCN1c2ccccc2[C@]23CCC(=O)N(CCc4ccccn4)C2=NC(C(=O)OC)=C(C(=O)OC)[C@H]13?
Answer: Potency [1]: inactive; Potency [2]: inactive; Potency [3]: inactive

Question: With C=C(C)C(O)C=Cc1ccccc1OC (stereo not given) as the compound, how does the Potency [1] read?
Answer: inactive

Question: And the Potency [4]?
Answer: inactive

Question: What about the Potency [2] of the same compound?
Answer: inactive

Question: What about the Potency [3] of the same compound?
Answer: inactive

Question: Which Potency [1] does the source give for CC(CCN1CCCc2nc(C)c(C)cc21)=NO[C@@H](C)c1cc(-c2c(C)cc(C)cc2C)no1 here?
Answer: inactive

Question: What about the Potency [4] of the same compound?
Answer: inactive

Question: What about the Potency [2] of the same compound?
Answer: inactive

Question: And the Potency [3]?
Answer: inactive

Question: With CCCCCCCC1=Cc2ccccc2C(C(C(=O)OC)C(=O)OC)N1C(=O)OC (stereo not given) as the compound, how does the Potency [1] read?
Answer: inactive

Question: What about the Potency [2] of the same compound?
Answer: inactive

Question: What about the Potency [3] of the same compound?
Answer: inactive

Question: With COC(=O)C(C(=O)OC)[C@@H]1O[C@@]23COCC[C@]2(C)[C@@H]3c2ccccc21 as the compound, how does the Potency [1] read?
Answer: inactive

Question: What about the Potency [4] of the same compound?
Answer: inactive

Question: What about the Potency [2] of the same compound?
Answer: inactive

Question: And the Potency [3]?
Answer: inactive

Question: Which Potency [1] does the source give for CC(=CC[Si](C)(C)C)CCC=O here?
Answer: inactive

Question: And the Potency [2]?
Answer: inactive

Question: What about the Potency [3] of the same compound?
Answer: inactive

Question: Which Potency [1] does the source give for C[C@@H]1C=CCCO[C@]12C(=O)N(Cc1ccccc1C(F)(F)F)c1cccc(Br)c12 here?
Answer: inactive

Question: And the Potency [2]?
Answer: inactive

Question: And the Potency [3]?
Answer: inactive

Question: For CC(C)=CCCC(C)=CCN1C(=O)[C@]2(OCCC=C[C@H]2C)c2ccccc21, which Potency [1] is on record?
Answer: inactive

Question: What about the Potency [2] of the same compound?
Answer: inactive

Question: What about the Potency [3] of the same compound?
Answer: inactive

Question: For C[C@@H]1C[C@H]2[C@@H](C)C(=O)N3[C@@H](C[C@@H](C)[C@@H]3c3ccccc3)[C@@H](C)C(=O)N2[C@H]1c1ccccc1, which Potency [1] is on record?
Answer: inactive

Question: And the Potency [4]?
Answer: inactive

Question: And the Potency [2]?
Answer: inactive

Question: And the Potency [3]?
Answer: inactive

Question: Which Potency [1] does the source give for CCCCCCCc1cc2ccccc2c2c(C(=O)OC)c(C)c(C(=O)OC)n12 here?
Answer: inactive

Question: And the Potency [4]?
Answer: inactive

Question: And the Potency [2]?
Answer: inactive

Question: What about the Potency [3] of the same compound?
Answer: 944 nM (active)

Source: PubChem BioAssay (NCATS)
